GRP78 ERSR act: inducers of ER stress response in human glioma cells. U87-MG GRP78 promoter luciferase reporter, 16 h. Potency, µM, for inactives: at the top dose activation, usual class: activators. actives 0.02% (n = 420,000). AID 602332; also: potency is read from the fitted curve at half-maximal effect; series mostly up to about 76 µM; % of control where 0% means no effect; nearly all actives have a fitted effect of over 35% in size
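Stably transfected U87-MG human glioma cells carrying a GRP78-based luminescent sensor were seeded at 1000 cells/well, pin-dosed with compounds and incubated 16 h. Luciferase reagent was then added, and end-point luminescence was read after 10 min at room temperature.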
RXFP1 ag: activates the human relaxin receptor RXFP1 | Potency, µM (doses to about 57.5 µM), without a hit: at the highest dose activation, most hits filed as activators | Q9HBX9 | HEK293T-RXFP1 cAMP TR-FRET, 30 min; response scale: percent of porcine relaxin response, buffer zero | actives 0.3% (n = 370,000); also: potency is read from the fitted curve at half-maximal effect; % is scaled to controls: 0 for no effect and ±100 for the full control effect; nearly all actives have a fitted effect of over 60% in size
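HEK293T cells stably expressing RXFP1 were pretreated with the PDE4 inhibitor Ro 20174, exposed to compounds for 30 min at 37C, lysed, and cAMP was read by TR-FRET. Data normalized to buffer (basal) and 29 nM porcine relaxin (100%).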
RXFP1 antag: RXFP1 (human) relaxin receptor antagonism; HEK293-RXFP1, relaxin-stimulated cAMP HTRF, 30 min; stronger effect = lower value; activity change, negative = inhibition, % at 57.5 µM; actives 0.59% (n = 350,000); AID 1259400;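 active = activity change of -60% or lower, but not beyond a set lower limit; inconclusive = change between -60% and -40%, or beyond the set limit; inactive = change above -40%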; also: % is scaled to controls: 0 for no effect and ±100 for the full control effect
PTHR1 ag: PTHR1 (human) receptor agonism; Potency, µM (doses to about 115 µM), for the others: at the highest dose activation, most hits filed as activators; Q03431; HEK293 GP2 PTHR1 cells, GloSensor cAMP luminescence, 1 h; actives 0.075% (n = 410,000); also: potency is read from the fitted curve at half-maximal effect; nearly all actives have a fitted effect of over 55% in size
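HEK-293-derived GP2 cells expressing PTHR1 and a GloSensor cAMP reporter, 3,000/well, plated overnight, given luciferin plus IBMX (each 0.5 mM as added) for 1 h at 37 °C, then compound for 1 h at 37 °C. Luminescence was read after 15 min at room temperature.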
KCNH2 3.1 block: inhibitors of human KCNH2 3.1 potassium channel isoform; activity change, % (tested at about 1.8 µM); actives 0.95% (n = 340,000); AID 720553; U2OS KCNH2 3.1, thallium flux FluxOr; stronger effect = lower value;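 active = maximum activity change below -70%; inconclusive = maximum activity change from -70% to -50%; inactive = maximum activity change above -50%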;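 also: thallium influx rate constant from kinetic fluorescence after stimulation buffer; % is scaled to controls: 0 for no effect and ±100 for the full control effect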
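Thallium flux via FluxOr fluorescence (Red40 quencher, 45 min loading) in U2OS cells virally expressing the KCNH2 3.1 isoform (1.77 x 10^8 /mL virus, overnight at 37 C). Rate constants from 2-min kinetic reads post-stimulation, normalised to positive and negative controls.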
hERG WT inh: KCNH2 (human, wildtype) channel inhibition; Q12809; U2OS, BacMam KCNH2, thallium flux FluxOr; stronger effect = lower value; activity change, % at 1.84 µM; actives 0.37% (n = 340,000); AID 720551;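 active = maximum activity change below -70%; inconclusive = maximum activity change between -70% and -50%; inactive = maximum activity change above -50%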; also: % is scaled to controls: 0 for no effect and ±100 for the full control effect
Target sequence (Q12809 whole entry, looked up): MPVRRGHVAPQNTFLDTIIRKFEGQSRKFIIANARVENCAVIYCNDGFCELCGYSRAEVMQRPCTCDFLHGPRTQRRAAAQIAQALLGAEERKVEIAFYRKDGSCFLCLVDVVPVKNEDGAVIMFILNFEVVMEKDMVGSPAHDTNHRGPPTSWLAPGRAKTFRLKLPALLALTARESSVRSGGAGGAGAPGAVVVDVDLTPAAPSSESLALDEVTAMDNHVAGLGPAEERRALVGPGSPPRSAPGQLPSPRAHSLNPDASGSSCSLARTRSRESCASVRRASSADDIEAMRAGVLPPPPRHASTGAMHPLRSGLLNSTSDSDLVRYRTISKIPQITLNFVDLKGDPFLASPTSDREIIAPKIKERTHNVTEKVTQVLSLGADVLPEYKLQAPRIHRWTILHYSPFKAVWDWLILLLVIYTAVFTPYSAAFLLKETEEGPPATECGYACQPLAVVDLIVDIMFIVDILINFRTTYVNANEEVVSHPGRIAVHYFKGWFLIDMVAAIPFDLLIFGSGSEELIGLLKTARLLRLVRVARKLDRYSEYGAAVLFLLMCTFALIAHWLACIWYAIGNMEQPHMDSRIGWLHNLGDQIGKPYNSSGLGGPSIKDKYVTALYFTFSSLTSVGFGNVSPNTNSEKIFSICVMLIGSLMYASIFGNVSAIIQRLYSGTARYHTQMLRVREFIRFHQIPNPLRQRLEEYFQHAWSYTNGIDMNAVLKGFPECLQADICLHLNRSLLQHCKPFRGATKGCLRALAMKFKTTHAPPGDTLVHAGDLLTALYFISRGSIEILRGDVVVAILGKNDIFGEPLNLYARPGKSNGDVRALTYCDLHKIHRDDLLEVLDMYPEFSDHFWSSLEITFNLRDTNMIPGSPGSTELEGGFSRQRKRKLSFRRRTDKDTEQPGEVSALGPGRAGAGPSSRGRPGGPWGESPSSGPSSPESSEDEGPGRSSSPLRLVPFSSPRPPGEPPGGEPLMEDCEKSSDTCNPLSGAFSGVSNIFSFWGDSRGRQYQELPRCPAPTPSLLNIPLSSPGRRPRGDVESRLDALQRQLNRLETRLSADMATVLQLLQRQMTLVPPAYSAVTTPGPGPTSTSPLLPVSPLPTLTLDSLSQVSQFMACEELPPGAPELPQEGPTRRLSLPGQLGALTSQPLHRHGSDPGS
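U2OS cells were transduced with wild-type KCNH2 virus (2.03 x 10^8 / mL) for 4 h at room temperature, then cultured overnight at 37 C. Thallium flux was read with FluxOr dye. Rate constants were normalized to DMSO controls.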
* hit, by the source's call; i = inactive; u = inconclusive; x = no result shown; [ ] = another dose, or the depositor's remark. Compounds with a hit are over-represented: about 1.4% of the library has one in this group of screens. Unless noted, calls follow the shape of the dose curve; as a rule, active = well fitted curve in the direction sought with a large enough effect; inconclusive = small, poorly fitted or top-dose-only effect, or another doubt; inactive = no such curve, though single readings can be large; an effect the other way counts as inactive or inconclusive.

SMILES	GRP78 ERSR act	RXFP1 ag	RXFP1 antag	PTHR1 ag	KCNH2 3.1 block	hERG WT inh
COc1ccc(C(=O)NCCc2cc3ccc(C)c(C)c3[nH]c2=O)cc1OC	4%	2%	-9	-32%	-111*	-11
COc1ccccc1-c1c(-c2ccc(OCC(=O)NN)cc2O)n[nH]c1C(F)(F)F	-2%	1%	-10	-34%	9	-1
CC(C)N(Cc1nnc(-c2ccc(Cl)cc2)o1)C(=O)c1cc2ccccc2o1	1%	2%	-2	i	-91*	-1
CCn1ncc(CN2CCC(C(=O)Nc3cccc(-c4cccc(F)c4)c3)CC2)c1C	-5%	3%	4	-1%	-97*	-117*
O=C(Nc1nc(-c2cccs2)c(C(=O)C(F)(F)F)s1)c1ccco1	1%	25µM*	1	-18%	2	0
CCc1ccc(CN2CCC(n3nccc3NC(=O)c3ccc4c(c3)OCO4)CC2)cc1	-5%	0%	-10	-10%	-106*	u
COc1ccc2cc(C3CC(c4ccco4)=NN3S(=O)(=O)c3ccccc3)c(Cl)nc2c1 (stereo unspecified)	-5%	2%	-9	i	-83*	-8
COc1cccc(C(=O)NNC(=O)C(=O)Nc2cccc(Cl)c2C)c1	-1%	1%	-70*	-12%	7	-8
O=C1/C(=C/c2ccncc2)SC(=S)N1Cc1ccccc1	u	-1%	-99*	-29%	-1	3
COc1ccc(OC(C)C(=O)Nc2ccc(F)cc2F)cc1 (stereo unspecified)	1%	1%	-1	-15%	-190*	-136*
CCN(Cc1ccccc1)C(=O)CSc1ccccc1C(=O)O	-3%	0%	4	i	-176*	-233*
O=C(Nc1ccccc1)C(c1ccccc1)C1CCCC1 (stereo unspecified)	-2%	-2%	-70*	-35%	20	-12
CSc1ccc(CCNC(=O)CCc2nnc3ccc(NCCCN4CCCC4=O)nn23)cc1	-5%	u	-70*	11%	-7	44
CCCOC(=O)c1ccc(NC(=O)Cc2cccs2)cc1	4%	-2%	-11	-9%	23	11
N=c1n(CC(=O)c2ccc([N+](=O)[O-])cc2)c2ccccc2n1Cc1ccccc1	-3%	3%	x	i	-75*	7
Cc1ccc(O)c(NC(=O)CSc2ccc(Cl)cc2)c1	-2%	-1%	6	-29%	-105*	-12
COc1ccccc1C1CCCN1Cc1nc(-c2cc3c(cc2Cl)OCO3)oc1C (stereo unspecified)	-4%	0%	-4	28%	-16	1
CCc1nc2c(OCc3cccc(Cl)c3)cccn2c1N(C)C(=O)C(C)C	-1%	x	x	i	x	x
COc1ccc(CCNC(=O)C(C)OC(=O)c2nsc(Cl)c2Cl)cc1OC (stereo unspecified)	-4%	1%	11	-29%	2	-9
COc1cc(C2c3c(-c4ccccc4O)n[nH]c3C(=O)N2CCO)ccc1OCc1ccccc1 (stereo unspecified)	-1%	0%	-6	-3%	x	x
Cc1cc(NC(=O)CCCN2C(=O)c3cccnc3C2=O)ccc1Br	1%	16%	-2	i	-72*	-14
CCOC(=O)C1(CCCc2ccccc2)CCN(C2CCSCC2)CC1	-2%	0%	13	-16%	-107*	-126*
CCOc1nc(Nc2ccc(OC)c(Cl)c2)nc(N2CCN(c3ccc(OC)cc3)CC2)n1	-1%	0%	-6	i	-109*	3
CC(=O)c1ccc(C(=O)N(CCCN(C)C)c2nc3c(C)c(C)ccc3s2)cc1	-2%	0%	x	-16%	x	x
O=S(=O)(NCc1ccccc1)c1ccc(-c2cnc(C3CC3)o2)cc1	-5%	0%	5	-25%	6	-19
SMILES	GRP78 ERSR act	RXFP1 ag	RXFP1 antag	PTHR1 ag	KCNH2 3.1 block	hERG WT inh
CCOc1ccccc1N(CC(=O)OC)S(C)(=O)=O	-3%	-1%	0	-20%[57.5 µM]	-1	16
C=CCN1C(c2ccccc2)=CS/C1=C(\C#N)c1nnc2n1CCCCC2	0%	0%	2	-23%	-17	-2
Nc1nc(C2C(=O)CCCC2=O)cs1	3%	0%	0	i	0	-6
O=C([C@@H]1CCCN1C(=O)c1cccs1)N1CCN(S(=O)(=O)c2ccccc2F)CC1	-1%	0%	8	i	-18	-22
CCCCNc1c(-c2ccc(OC)c(SC(C)CC)c2)nc2cc(C)ccn12 (stereo unspecified)	-7%	x	x	-93%	-82*	3
COc1ccc([C@H]2CC(=O)C=C(c3cccc(C(F)(F)F)c3)C2)cc1	0%	0%	x	-38%	-75*	20
O=c1ncn(-c2ccccc2C(F)(F)F)c2ncccc12	0%	3%	-10	-24%	3	-17
Cc1ccc(S(=O)(=O)c2ccccc2)cc1S(=O)(=O)N1CCOCC1	-1%	1%	4	-10%[57.5 µM]	-5	10
CCCCOC(=O)CNc1n[nH]c(=S)[nH]c1=O	-3%	u	-63*	i	-3	13
CCCCN(C)S(=O)(=O)c1cc(-c2nnc3c4ccccc4c(C)nn23)ccc1C	-4%	2%	-17	-16%	x	x
CCc1nnc(NC(=O)C2Cc3ccccc3CN2S(=O)(=O)c2ccc(C)cc2)s1 (stereo unspecified)	5%	0%	-9	i	16	4
COc1cccc(/C=C/C(=O)NNC(=O)c2cc(C)oc2C)c1	-2%	-2%	-10	i	16	-9
CCOC(=O)c1c(C)[nH]c(=S)c(C#N)c1-c1ccc(OC)cc1	-1%	6%	-9	i	-9	-15
Cc1ccc(Nc2nc(N)nc(CN3CCN(c4ccccc4)CC3)n2)cc1Cl	-2%	0%	-22	-83%[57.5 µM]	-75*	13
Cn1c(=O)c2c(ncn2CC(=O)NC2CCCCC2)n(C)c1=O	-2%	16µM*	4	u	-16	-40
O=C1c2ccccc2C(c2nnnn2-c2ccc3c(c2)OCCO3)N1C1CC1 (stereo unspecified)	x	x	x	-7%	x	x
Cc1ccc([N+](=O)[O-])c(OCc2ncc(Cl)n2C)c1	9%	3%	-10	i	12	9
COCCN1C(=O)c2[nH]nc(-c3ccccc3O)c2C1c1ccc(Cl)c(Cl)c1 (stereo unspecified)	1%	0%	-70*	i	x	x
CCCCCCSc1ccc(-c2nc3ccc(C)cn3c2NCc2ccccc2)cc1OC	7%	17%	x	-80%	-91*	-20

Screening data (PubChem BioAssay)
